Screening results as filed in PubChem.
Rtt109 Vps75: blocks Candida albicans Rtt109/Vps75 acetyltransferase activity | Q5AAJ8 | purified Rtt109/Vps75, ThioGlo CoA-SH fluorescence, 4 h | inhibition, % at 34.9 µM | 0.16% of 330,000 active | AID 540336;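 active = inhibition of at least 50% in every replicate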
PRMT1 FP inh: blocks human protein arginine methyltransferase 1. recombinant PRMT1, activity-based probe fluorescence polarization. inhibition, % at 2.79 µM. 1.3% of 370,000 active;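 active = inhibition above about 21% made by adding two undisclosed values, limit read from the data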
rCAG binder: r(CAG) repeat RNA binding | TO-PRO-1 dye displacement fluorescence | inhibition, % at 3 µM | 1.3% of 370,000 active | AID 651821;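 active = inhibition above the plate cutoff, the mean of all test compounds on that plate plus 3 SD, cut at about 35% in these data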;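 note: 0% = DMSO alone and 100% = 100 µM mitoxantrone as full dye displacement; higher means more dye released from RNA so lower well fluorescence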
ABHD5-PLIN5 inh: ABHD5-PLIN5 protein interaction inhibition. Split G. princeps luciferase complementation, luminescence, 4 h. inhibition, % at 4 µM. AID 602281. 0.78% of 360,000 active;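 active = inhibition above the mean inhibition across every tested compound plus 3 SD, cut at about 22% in these data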;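 note: 0% = DMSO only wells and the 100% control is not disclosed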
LANA-H2A inh: blocks KSHV LANA binding to histone H2A/H2B; 0.6% of 320,000 active; inhibition, % (concentration not given with the values); cell-free LANA-H2A/H2B peptide, fluorescence polarization; AID 2629; Q9QR71; in the data active = inhibition mostly above about 10%, no sharp cut-off; inactive = mostly below about 6.7%
ALR H2O2 inh: blocks human ALR sulfhydryl oxidase activity. P55789. purified ALR, DTT oxidation, H2O2 HRP-luminol luminescence. inhibition, % (no concentration beside the values). 3.8% of 290,000 active. AID 485317;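 active = mean replicate inhibition above about 79%, with every replicate also reaching it, limit read from the data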
rCAG bind conf: r(CAG) RNA repeat binding, confirmation; inhibition, % at 3 µM; shares compounds with rCAG binder; TO-PRO-1 dye displacement fluorescence; 70% of 4,300 active;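 active = inhibition above a per-plate cutoff, the mean inhibition of sample wells plus 3 SD, cut at about 35% in these data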;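 note: loss of TO-PRO-1 fluorescence as compound displaces dye from 1x1 AA loop RNA; 0% = DMSO only wells and 100% = 100 µM mitoxantrone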
DNA CAG counter: counter-screen for rCAG RNA binders: DNA CAG dye complex inhibitors. AID 652068. shares compounds with rCAG binder. inhibition, % at 3 µM. 94% of 4,300 active. d(CAG) DNA oligo TO-PRO-1 dye displacement, fluorescence;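 active = inhibition above its plate's cutoff, the mean test-well inhibition plus 3 SD, cut at about 4.8% in these data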;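 note: 0% = DNA dye mix with DMSO and 100% = 100 µM mitoxantrone; hits displace the dye from DNA and so lower well fluorescence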
dCAG dye DR: disrupts DNA CAG TO-PRO-1 complex in dose response. shares compounds with rCAG binder. DNA CAG/GTC duplex TO-PRO-1 dye displacement fluorescence. 20% of 250 active. AID 686960. IC50, µM; in the data active = IC50 below about 10 µM
The depositor's hits bear a star; i = inactive; ? = inconclusive; / = no result given. The list is not random: actives were taken first. Their share in the collection is about 5.9%.

SMILES | Rtt109 Vps75 | PRMT1 FP inh | rCAG binder | ABHD5-PLIN5 inh | LANA-H2A inh | ALR H2O2 inh | rCAG bind conf | DNA CAG counter | others
CC(C)(C)c1ccc(S(=O)(=O)NCC(=O)N2CCN(c3ncccn3)CC2)cc1 | / | -5 | 1 | / | / | / | / | /
CC(C)(C)c1ccc(S(=O)(=O)NC(=O)C2(C)CCN2C(=O)C2(c3ccc(Cl)cc3)CC2)cc1 (stereo not drawn) | / | 3 | 71* | 2 | / | / | 59* | 21*
CCOC(=O)c1c(CSc2ccc(C)cc2)n(C)c2cc(Br)c(O)c(CN(C)C)c12 | ? | 0 | -1 | 7 | 2 | ? | / | /
CCc1cc(C(=O)O)c(NC(=O)c2cc(OC)c(OC)c(OC)c2)s1 | 28 | -1 | 38* | 6 | -5 | 45 | 20 | 3
O=C(C1CCN(c2cncnc2)CC1)N1CCOCC1 | / | 6 | 0 | / | / | / | / | /
COc1ccc(NC(=O)c2cc(OC)c(OC)c(OC)c2)cn1 | -4 | 1 | -2 | 5 | -5 | -17 | / | /
COc1ccc(NC(=O)c2c(NC(=O)CCC(=O)O)sc(-c3ccccc3)c2C)cc1 | 11 | 3 | 50* | -6 | 3 | 11 | 57* | 12* | dCAG dye DR=>30
CCn1nc(NS(=O)(=O)c2ccc([N+](=O)[O-])cc2)c2cc3ccc(C)cc3nc21 | 4 | 6 | 53* | -12 | 14 | 21 | 37* | 9.6*
CCOC(=O)C1C(=O)NC(SC)=C(C#N)C1c1ccccc1F (stereo not drawn) | 3 | 0 | -1 | -2 | -2 | 16 | / | /
O=C1NC(=S)N(C(=O)c2ccc(F)cc2)/C1=C/c1ccccc1 | -10 | -12 | 36* | -4 | -1 | 7 | 65* | 24*
CN(C)c1ncc(C2=C(Cl)C(=O)C(N3CCCC3)=C(Cl)C2=O)s1 | 13 | 68* | 65* | -2 | 1 | / | 55* | 24* | dCAG dye DR=i
Brc1ccc2c(c1)CN1CCCC1=N2 | 5 | -1 | -2 | 0 | -4 | -19 | / | /
COc1ccc(-c2nn(-c3ccccc3)cc2C(=O)NC(=S)NNC(=O)c2ccncc2)cc1 | 19 | -1 | 56* | -20 | 2 | 4 | 55* | 20*
COc1ccc(NC(=O)Nc2nnc(CC(=O)Nc3ccccc3)s2)cc1 | 35 | -2 | 42* | 3 | 2 | -7 | 16 | 15*
COc1cc(/C=C/C(=O)O)ccc1OS(=O)(=O)c1c(C)cc(C)cc1C | -13 | 1 | 36* | 9 | -5 | -5 | 28 | 9.4*
COc1ccccc1NS(=O)(=O)c1cc(C(=O)N2CCCC2)ccc1F | -2 | -4 | -1 | 10 | / | / | / | /
COc1ccc(N2CSC(=S)N(c3ccc(OC)cc3)C2)cc1 | / | 1 | 1 | -11 | / | / | / | /
CC(=O)c1sc2nc(C)c3c(c2c1N)CCCC3 | / | 5 | 2 | -2 | 0 | 3 | / | /
COc1ccc(NC(=O)C(c2ccccc2F)n2c(=O)c(-c3cc4ccccc4[nH]3)nc3ccccc32)cc1 (stereo not drawn) | / | -2 | 19 | 3 | / | / | / | /
CC(C)CN1C(=O)c2ccc(C(=O)Nc3ccccc3C(=O)O)cc2C1=O | -5 | -3 | 56* | -4 | 2 | 81* | 57* | 18*
CCOC(=O)c1c(-c2ccc(C)cc2)csc1NC(=O)/C(C#N)=C/c1ccc(O)c(OC)c1 | -2 | -4 | 37* | 1 | / | / | 74* | 48*
N#C/C(=C(/O)CN1CCN(c2ccccc2F)CC1)c1nc(-c2ccccc2)cs1 | -1 | -3 | 58* | -6 | 10 | 22 | 49* | 16*
CC1=C(C(=O)O)N2C(=O)C(NC(=O)c3c(F)cccc3F)C2SC1 (stereo not drawn) | 2 | -2 | 3 | 2 | / | / | / | /
CC1(C(=O)NS(=O)(=O)c2ccc3c(c2)CCO3)CCN1C(=O)Cc1ccc(-c2ccccc2)cc1 (stereo not drawn) | / | 2 | 47* | -3 | / | / | 70* | 27* | dCAG dye DR=>30
COc1cc(CC2COC(=O)C2Cc2ccc(O)c(OC)c2)ccc1O (stereo not drawn) | / | -2 | 0 | / | / | / | / | /
SMILES | Rtt109 Vps75 | PRMT1 FP inh | rCAG binder | ABHD5-PLIN5 inh | LANA-H2A inh | ALR H2O2 inh | rCAG bind conf | DNA CAG counter | others
O=C(COc1cc2oc(=O)cc(-c3ccccc3)c2cc1Cl)NC(Cc1c[nH]c2ccc(O)cc12)C(=O)O (stereo not drawn) | 26 | 4 | 42* | 1 | -2 | / | 62* | 24*
Cc1nc(S/C(=C/c2ccc(-c3cc(Cl)ccc3C)o2)C(=O)O)n[nH]1 | -1 | 0 | 51* | -4 | -7 | 4 | 81* | 44*
C(=NN=C1c2ccccc2-c2ccccc21)c1c[nH]c2ccccc12 | -2 | 3 | 35* | 2 | / | / | 39* | 20*
CC(=O)NCCOC(=O)Nc1sc(=S)n(C)c1C | -2 | 2 | -4 | -1 | -3 | 43 | / | /
CN1CCc2c(sc3nc(SCC(=O)NCc4ccco4)n(-c4ccccc4)c(=O)c23)C1 | 26 | 13 | 6 | 3 | 1 | 34 | / | /
CS(=O)(=O)c1ccc2nc(NC(=O)c3ccc(NS(=O)(=O)c4cccc([N+](=O)[O-])c4)cc3)sc2c1 | -5 | 2 | 72* | 8 | 0 | / | 70* | 31* | dCAG dye DR=9.4*
COc1ccccc1N(CC(=O)Nc1cccc(C(F)(F)F)c1)S(C)(=O)=O | -8 | 0 | -4 | 2 | -2 | -3 | / | /
COC(=O)C1=C(C)N(C)C(=NCc2ccc3c(c2)OCO3)NC1c1ccccc1 (stereo not drawn) | / | -4 | 9 | / | / | / | / | /
O=c1cc(-c2ccccc2)nc2c(-c3ccccc3)c(C(F)(F)F)[nH]n12 | / | 1 | 92* | 5 | -1 | / | 77* | 42*
COCc1[nH]nc2c1C(c1ccccc1)N(Cc1ccccc1)C2=O (stereo not drawn) | / | -5 | 1 | / | / | / | / | /
CCCCNC(=O)c1onc(CSc2cccc3ccccc23)c1C(=O)O | 4 | 2 | 62* | 1 | 1 | 98* | 53* | 14* | dCAG dye DR=i
Fc1ccc(-c2nc3c(Cl)cc(C(F)(F)F)cn3c2Cc2ccsc2)cc1 | / | 1 | 28 | -2 | / | / | / | /
COc1ccc(C2=NN(c3ccc(C(=O)O)cc3)C(c3ccc(OC)c(OC)c3)C2)cc1 (stereo not drawn) | i | 0 | 39* | -3 | 0 | / | 49* | 14*
CCN(CC)C(=O)CC(c1ccc2c(c1)OCO2)c1c(OC)cc(OC)c2ccc(=O)oc12 (stereo not drawn) | -17 | 0 | 1 | -3 | -3 | 4 | / | /
O=C1NN(c2ccccc2)C(=O)/C1=C/c1coc2ccccc2c1=O | -21 | 11 | 39* | -2 | 5 | 97* | 11 | 3
